About 2,000 (36%) of roughly 5,500 compounds were called active. About 18% were inconclusive and are not listed. No stated cut-off is given here; in the data, active means normalized growth mostly below about 0.91 (no sharp cut-off); inconclusive means no clear call, values can overlap the other calls; inactive means mostly above about 0.92. The list shows a part of the results.
Experiment: chemical genetic growth profiling, strain panel (AID 1159580);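 further: tested at 20 µM; growth read once vehicle control cultures reached saturation at 30 °C; 1 = growth at the plate median or of vehicle wells; lower values mean less growth of the strain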
Conditions: growth OD
[1] = S. cerevisiae deletion strains, locus YBR021W, strain FUR4, active compounds read low
[2] = S. cerevisiae deletion strains, locus YBR229C, strain ROT2, active compounds read low
[3] = S. cerevisiae deletion strains, locus YCL029C, strain bik1, active compounds read low
[4] = S. cerevisiae deletion strains, locus YDL035C, strain GPR1, active compounds read low
[5] = S. cerevisiae deletion strains, locus YDL074C, strain BRE1, active compounds read low
[6] = S. cerevisiae deletion strains, locus YDL101C, strain DUN1, active compounds read low
[7] = S. cerevisiae deletion strains, locus YDL185W, strain tfp1, active compounds read low
[8] = S. cerevisiae deletion strains, locus YDL192W, strain arf1, active compounds read low
[9] = S. cerevisiae deletion strains, locus YDR101C, strain arx1, active compounds read low
[10] = S. cerevisiae deletion strains, locus YDR162C, strain NBP2, active compounds read low
[11] = S. cerevisiae deletion strains, locus YDR318W, strain mcm21, active compounds read low
[12] = S. cerevisiae deletion strains, locus YDR388W, active compounds read low
[13] = S. cerevisiae deletion strains, locus YDR502C, strain sam2, active compounds read low
[14] = S. cerevisiae deletion strains, locus YEL061C, strain CIN8, active compounds read low
[15] = S. cerevisiae deletion strains, locus YER110C, active compounds read low
[16] = S. cerevisiae deletion strains, locus YER155C, strain BEM2, active compounds read low
[17] = S. cerevisiae deletion strains, locus YER167W, strain BCK2, active compounds read low
[18] = S. cerevisiae deletion strains, locus YGL078C, strain dbp3, active compounds read low
[19] = S. cerevisiae deletion strains, locus YGL086W, strain mad1, active compounds read low
[20] = S. cerevisiae deletion strains, locus YGL248W, strain PDE1, active compounds read low
[21] = S. cerevisiae deletion strains, locus YGR135W, strain pre9, active compounds read low
[22] = S. cerevisiae deletion strains, locus YGR252W, strain gcn5, active compounds read low
[23] = S. cerevisiae deletion strains, locus YHR030C, strain SLT2, active compounds read low
[24] = S. cerevisiae deletion strains, locus YHR079C, strain IRE1 (second series), active compounds read low
[25] = S. cerevisiae deletion strains, locus YHR094C, strain hxt1, active compounds read low
[26] = S. cerevisiae deletion strains, locus YHR129C, strain ARP1, active compounds read low
[27] = S. cerevisiae deletion strains, locus YHR200W, strain rpn10, active compounds read low
[28] = S. cerevisiae deletion strains, locus YIL066C, strain RNR3, active compounds read low
[29] = S. cerevisiae deletion strains, locus YIL073C, strain SPO22, active compounds read low
[30] = S. cerevisiae deletion strains, locus YIL125W, strain kgd1, active compounds read low
[31] = S. cerevisiae deletion strains, locus YIR030C, strain dcg1, active compounds read low
[32] = S. cerevisiae deletion strains, locus YJL095W, strain BCK1, active compounds read low
[33] = S. cerevisiae deletion strains, locus YJL134W, strain LCB3, active compounds read low
[34] = S. cerevisiae deletion strains, locus YJL168C, strain set2, active compounds read low
[35] = S. cerevisiae deletion strains, locus YJL187C, strain SWE1 (second series), active compounds read low
[36] = S. cerevisiae deletion strains, locus YJR043C, strain POL32, active compounds read low
[37] = S. cerevisiae deletion strains, locus YKL009W, strain mrt4, active compounds read low
[38] = S. cerevisiae deletion strains, locus YKL068W, active compounds read low
[39] = S. cerevisiae deletion strains, locus YKL085W, strain MDH1 (second series), active compounds read low
[40] = S. cerevisiae deletion strains, locus YKL085W, strain MDH1, active compounds read low
[41] = S. cerevisiae deletion strains, locus YKR001C, strain vps1, active compounds read low
[42] = S. cerevisiae deletion strains, locus YLR039C, strain RIC1, active compounds read low
[43] = S. cerevisiae deletion strains, locus YLR058C, strain SHM2, active compounds read low
[44] = S. cerevisiae deletion strains, locus YLR102C, strain apc9, active compounds read low
[45] = S. cerevisiae deletion strains, locus YLR262C, strain YPT6, active compounds read low
[46] = S. cerevisiae deletion strains, locus YLR268W, strain sec22, active compounds read low
[47] = S. cerevisiae deletion strains, locus YLR330W, strain CHS5, active compounds read low
[48] = S. cerevisiae deletion strains, locus YLR342W, strain FKS1 (second series), active compounds read low
[49] = S. cerevisiae deletion strains, locus YLR371W, strain rom2, active compounds read low
[50] = S. cerevisiae deletion strains, locus YLR418C, strain cdc73, active compounds read low
[51] = S. cerevisiae deletion strains, locus YML016C, strain PPZ1, active compounds read low
[52] = S. cerevisiae deletion strains, locus YML032C, strain rad52, active compounds read low
[53] = S. cerevisiae deletion strains, locus YML124C, strain tub3, active compounds read low
[54] = S. cerevisiae deletion strains, locus YMR078C, strain ctf18, active compounds read low
[55] = S. cerevisiae deletion strains, locus YMR223W, strain ubp8, active compounds read low
[56] = S. cerevisiae deletion strains, locus YMR307W, strain GAS1, active compounds read low
[57] = S. cerevisiae deletion strains, locus YNL067W, strain RPL9B, active compounds read low
[58] = S. cerevisiae deletion strains, locus YNL153C, strain GIM3, active compounds read low
[59] = S. cerevisiae deletion strains, locus YNL233W, strain BNI4, active compounds read low
[60] = S. cerevisiae deletion strains, locus YNL250W, strain rad50, active compounds read low
[61] = S. cerevisiae deletion strains, locus YNL271C, strain bni1, active compounds read low
[62] = S. cerevisiae deletion strains, locus YNL298W, strain CLA4, active compounds read low
[63] = S. cerevisiae deletion strains, locus YNL307C, strain MCK1, active compounds read low
[64] = S. cerevisiae deletion strains, locus YNR052C, strain pop2, active compounds read low
[65] = S. cerevisiae deletion strains, locus YOL012C, strain htz1
[66] = S. cerevisiae deletion strains, locus YOL147C, strain pex11, active compounds read low
[67] = S. cerevisiae deletion strains, locus YOR061W, strain CKA2, active compounds read low
[68] = S. cerevisiae deletion strains, locus YOR069W, strain VPS5, active compounds read low
[69] = S. cerevisiae deletion strains, locus YOR136W, strain idh2, active compounds read low
[70] = S. cerevisiae deletion strains, locus YOR144C, strain elg1, active compounds read low
[71] = S. cerevisiae deletion strains, locus YOR184W, strain ser1, active compounds read low
[72] = S. cerevisiae deletion strains, locus YOR316C, strain cot1, active compounds read low
[73] = S. cerevisiae deletion strains, locus YPL055C, strain LGE1, active compounds read low
[74] = S. cerevisiae deletion strains, locus YPL241C, strain CIN2, active compounds read low
[75] = S. cerevisiae deletion strains, locus YPR119W, strain clb2, active compounds read low
[76] = S. cerevisiae deletion strains, locus YPR141C, strain kar3, active compounds read low
[77] = S. cerevisiae deletion strains, locus YPR163C, strain tif3, active compounds read low
[78] = S. cerevisiae deletion strains, locus YPR167C, strain met16, active compounds read low
[79] = S. cerevisiae deletion strains, strain wtn01, active compounds read low
[80] = S. cerevisiae strains, strain wild type, active compounds read low

Measured: normalized growth

O=C1C[C@@H](c2ccccc2)Oc2cc(O)cc(O)c21
active: [8] 0.871 | [11] 0.875 | [13] 0.892 | [20] 0.884 | [21] 0.843 | [22] 0.595 | [37] 0.847 | [41] 0.878 | [43] 0.887 | [48] 0.79 | [50] 0.711 | [52] 0.864 | [55] 0.862 | [62] 0.877 | [63] 0.901 | [71] 0.757 | [78] 0.909
inactive: [1] 0.958 | [2] 0.927 | [3] 0.939 | [4] 0.884 | [5] 0.858 | [6] 0.899 | S. cerevisiae deletion strains, locus YDL134C, strain PPH21, active compounds read low 0.903 | [7] 0.932 | [9] 0.943 | S. cerevisiae deletion strains, locus YDR150W, strain NUM1, active compounds read low 0.949 | [10] 0.859 | [12] 0.95 | [14] 0.957 | [15] 0.924 | [16] 0.955 | [17] 0.947 | [18] 0.947 | [19] 1 | S. cerevisiae deletion strains, locus YGR078C, strain PAC10, active compounds read low 0.86 | [23] 0.97 | [24] 0.952 | [25] 0.934 | [26] 0.942 | [27] 0.942 | [28] 0.887 | [29] 0.91 | [30] 0.957 | [31] 0.942 | [32] 0.816 | [33] 0.963 | [34] 0.961 | [35] 0.893 | [36] 0.906 | S. cerevisiae deletion strains, locus YJR075W, strain HOC1, active compounds read low 0.919 | [38] 0.949 | [39] 0.929 | [40] 0.929 | S. cerevisiae deletion strains, locus YKL190W, strain CNB1, active compounds read low 0.955 | [42] 0.711 | [44] 0.957 | [45] 0.656 | [46] 0.943 | [47] 0.946 | [49] 0.968 | [51] 0.96 | [53] 0.947 | [54] 0.929 | [56] 0.742 | [57] 0.884 | S. cerevisiae deletion strains, locus YNL128W, strain TEP1, active compounds read low 0.936 | [58] 0.895 | [59] 0.886 | [60] 0.954 | [61] 0.93 | S. cerevisiae deletion strains, locus YNL322C, strain KRE1, active compounds read low 0.938 | [64] 0.943 | [65] 0.987 | [66] 0.933 | [67] 0.934 | [68] 0.943 | [69] 0.968 | [70] 0.945 | [72] 0.943 | [73] 0.844 | [74] 0.955 | [75] 0.949 | [76] 0.955 | [77] 0.927 | [79] 0.99 | [80] 0.927

O=C1CC(c2ccccc2)Oc2ccccc21 (centres undefined)
inactive: [1] 0.97 | [2] 0.985 | [3] 0.971 | [4] 1.02 | [5] 0.989 | [6] 0.996 | [7] 0.958 | [8] 0.957 | [9] 0.958 | [10] 1.02 | [11] 0.954 | [12] 0.96 | [13] 0.96 | [14] 0.976 | [15] 0.963 | [16] 0.982 | [17] 0.989 | [18] 0.96 | [19] 0.974 | [20] 0.993 | [21] 0.969 | S. cerevisiae deletion strains, locus YGR229C, strain SMI1, active compounds read low 0.985 | [22] 1.03 | [23] 0.982 | [24] 0.967 | [25] 0.972 | [26] 0.983 | [27] 0.961 | [28] 1 | [29] 1.05 | [30] 0.956 | [31] 0.977 | [32] 0.932 | [33] 0.983 | [34] 0.958 | [35] 1.02 | [36] 0.958 | [37] 1.02 | [38] 0.966 | [39] 0.972 | [40] 0.972 | [41] 0.927 | [42] 0.956 | [43] 0.992 | [44] 0.961 | [45] 0.971 | [46] 0.962 | [47] 0.988 | [48] 0.944 | [49] 0.961 | [50] 0.894 | [51] 0.974 | [52] 0.949 | [53] 0.95 | [54] 0.955 | [55] 0.961 | [56] 1.01 | [57] 1.03 | [58] 1.01 | [59] 0.967 | [60] 0.966 | [61] 0.947 | [62] 0.971 | [63] 0.943 | [64] 0.971 | S. cerevisiae deletion strains, locus YOL006C, strain TOP1, active compounds read low 0.932 | [65] 1 | [66] 0.942 | [67] 0.989 | [68] 0.98 | [69] 0.965 | [70] 0.949 | [71] 0.925 | [72] 0.964 | [73] 1 | [74] 0.977 | [75] 0.935 | [76] 0.954 | [77] 0.952 | [78] 1.01 | [79] 0.95 | [80] 0.988

Reference: PubChem BioAssay AID1159580 (chemical genetic matrix, 2015)
